Bioassay records (PubChem)
Only some compounds are listed: those with a hit (about 17% of all), similar ones and a draw of the others.
TDP1 inh: inhibitors of human tyrosyl-DNA phosphodiesterase TDP1 | AID 485290 | Potency, µM (top dose mostly 130 µM), usual class: inhibitors | hit rate 0.28% among 350,000 | recombinant TDP1, AlphaScreen DNA substrate cleavage | Q9NUW8; also: nearly all actives have a fitted effect of over 40% in size
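E. coli-derived human Tdp1, 1 nM final. Cpd preinc 15 min RT; substrate 15 nM final, 5 min RT; AS bead mix 10 ug/ml final, 10 min RT. Signal loss = tyrosine-FITC cleavage. No-enzyme wells = max signal.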
ClpP mod: qHTS Assay for Activators of ClpP; AID 651965, 2013; purified B. subtilis ClpP, FRET peptide cleavage, 20 min; hit rate 1.9% among 340,000; Potency, µM (titrated, usually from 57.5 µM); active = well fitted falling curve with a large enough effect; inconclusive = small, poorly fitted or top-dose-only effect; inactive = no such curve, though single readings can be large or run the other way; also: the source files actives as falling curves though it sought activators and does not explain the sign; nearly all actives have a fitted effect of over 65% in size
Target sequence (P80244 whole entry, looked up): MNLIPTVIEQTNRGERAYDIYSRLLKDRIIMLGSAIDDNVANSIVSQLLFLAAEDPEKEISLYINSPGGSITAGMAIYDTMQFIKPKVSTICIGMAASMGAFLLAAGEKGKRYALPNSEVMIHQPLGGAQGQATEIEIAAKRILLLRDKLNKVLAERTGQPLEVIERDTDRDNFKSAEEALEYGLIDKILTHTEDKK
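Buffer: 100 mM Tris/HCl pH8, 100 mM KCl, 0.05% low protease BSA, 2.5% glycerol, 0.01% Tween-20. ClpP 10 microg/mL final; 20 min RT; delta FRET normalized to ADEP and DMSO controls.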
TDP1 cell CPT: DT40-hTDP1 cell growth loss with CPT. chicken DT40 Tdp1-/-;hTDP1 cells + 20 nM CPT, ATP luminescence, 48 h. hit rate 12% among 420,000. Potency, µM (series often up to 46.2 µM), usual class: inhibitors; also: nearly all actives have a fitted effect of over 55% in size
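Cell growth measured by CellTiter-Glo luminescence after a minimum 48 h, 37 C compound exposure with 20 nM CPT in Tdp1-knockout DT40 cells stably expressing hTDP1, seeded 400/well; qHTS titration format.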
TDP1 cell noCPT: qHTS for Inhibitors of human tyrosyl-DNA phosphodiesterase 1 (TDP1): qHTS in cells in absence of CPT. DT40 Tdp1-/- hTDP1 cells, no CPT, ATP luminescence, 48 h. Potency, µM (top dose mostly 46.2 µM), most hits filed as inhibitors. hit rate 15% among 420,000; also: nearly all actives have a fitted effect of over 55% in size
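Chicken DT40 Tdp1-/- cells complemented with human TDP1, screened without camptothecin (DMSO vehicle only), 400 cells/well. Compounds pin-transferred, cells incubated at 37 °C for at least 48 hr. Growth read as ATP-dependent luminescence (CellTiter-Glo, 30 min at RT).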
A number is an active result; n = inactive; u = inconclusive; x = no result given; ! = not active in a repeat; [ ] = remark or other dose. Unless noted, calls follow the shape of the dose curve; as a rule, active = well fitted curve in the direction sought with a large enough effect; inconclusive = small, poorly fitted or top-dose-only effect, or another doubt; inactive = no such curve, though single readings can be large; an effect the other way counts as inactive or inconclusive.

SMILES	TDP1 inh	ClpP mod	TDP1 cell CPT	TDP1 cell noCPT
CC(C)(C)OC(=O)N1CCC[C@H]1C(=O)Nc1ccc(S(=O)(=O)C(F)F)cc1	x	n	13µM	u
CCOC(=O)c1cc(Cl)c2c(ccc3ccccc32)n1	x	n	n	n
Oc1cc(CNC2CCCCC2)c(O)cc1CNC1CCCCC1	x	x	18µM	5.8µM
CC(C)c1ccc(CN2CCC2(C)C(=O)Nc2cnc3ccccc3c2)cc1 (stereo not given)	x	n	18µM	26µM
COc1ccc([C@H]2CC(=O)C=C(c3cc4ccccc4c4ccccc34)C2)cc1	n	n	u	u
O=C(CN1C(=O)NC2(CCCCC2)C1=O)Nc1ccc(F)cc1	n	n	n	n
Nc1c(C(=O)NCc2ccco2)c2nc3ccccc3nc2n1CCc1ccc(F)cc1	n	16µM	21µM	18µM
NS(=O)(=O)c1ccc(NC(=O)COC(=O)Cc2c[nH]c3ccccc23)cc1	n	n	n	n
Cc1cccn2c(=O)c3cc(C#N)c(=N)n(Cc4cccnc4)c3nc12	x	n	n	n
O=C1/C(=C\c2ccc(O)c(O)c2)N=C2CCCCCN12	n	x	23µM	u
COc1cccc(N2CCN(C(=O)c3cccn3-c3nnc(N4CCCCC4)s3)CC2)c1	n	n	15µM	u
OCCN1CCN(c2ncnc3c2sc2nc(N4CCOCC4)c4c(c23)CCC4)CC1	n	u	u	20.6µM
COc1ccc(C(=O)C[n+]2cc(-c3ccc(OC)cc3)n3c2CCCC3)cc1	n	n	9.2µM	6.5µM
COc1ccccc1NC(=O)c1cc(S(=O)(=O)NCCC2=CCCCC2)ccc1F	n	n	23.1µM	u
COc1ccc(-n2nc(C(=O)NCc3cc(OC)ccc3OC)c3c4ccccc4n(C)c3c2=O)cc1	n	x	n	n
c1ccc(CCCCN2CCN=C2Nc2ccccc2)cc1	n	n	u	16.4µM
Cn1c(NCc2ccccc2)nc2c1c(=O)n(Cc1ccc(Br)cc1)c(=O)n2C	n	n	u	u
CCCN(CCC)C(=O)c1cc2c(=O)n3cccc(C)c3nc2s1	n	n	u	18.4µM
CN(Cc1ccccc1F)c1ncnc2sccc12	n	x	u	20.6µM
COc1ccc(-n2c(-c3ccc(Br)cc3)c[n+]3c2SC(C)C3)cc1 (stereo not given)	n	x	1.64µM	1.16µM
CC(C(=O)NCC(=O)Nc1ccc(F)c(F)c1F)N1CCN(Cc2ccc(C#N)cc2)CC1 (stereo not given)	n	n	n	n
Cc1ccc(Nc2nc(C)cc(C)c2C(N)=O)c(C)c1	n	n	u	6.5µM
Cc1nn(Cc2ccc(F)cc2)c(C)c1NC(=O)c1cc(-c2ccc3c(c2)OCO3)on1	n	n	u	13µM
CSc1cccc(NC(=O)OC2CCCCCCCCCCC2)c1	n	n	u	20.6µM
Cc1ccc(C(=O)NCC2CCCN2S(=O)(=O)c2ccc(C)cc2)cc1 (stereo not given)	n	x	u	u
SMILES	TDP1 inh	ClpP mod	TDP1 cell CPT	TDP1 cell noCPT
CCOc1cccc(C(=O)c2ccc(O)c(O)c2O)c1	n	x	n	u
COc1ccccc1C(=O)N1c2ccccc2Sc2ccccc21	n	n	5.8µM	5.8µM
CCOC(=O)C1=C(c2ccccc2)N=c2s/c(=C\c3ccco3)c(=O)n2C1c1cccs1 (stereo not given)	x	n	u	u
CN1CCN(C(=S)Nc2ccc(Cl)c(Cl)c2)CC1	n	n	n	u
COc1ccc(-c2cc(C(=O)N(C)CC(=O)Nc3ccccc3C(F)(F)F)c3ccccc3n2)cc1OC	x	n	21µM	4.1µM
COc1ccc(C=O)c(-c2c(-c3ccccc3OC)sc3ccccc23)c1	x	n	u	u
CCc1cccc(NC(=O)Nc2csc3c2CCCC3)c1	n	n	20.6µM	23.1µM
CC(=O)N1N=C(c2cccc(Cl)c2)OC1c1cccc([N+](=O)[O-])c1 (stereo not given)	n	n	u	20.6µM
CCc1nc2ccccc2c(C(=O)OCC(=O)Nc2cccc(S(=O)(=O)NC3=NCCCCC3)c2)c1C	x	x	16.4µM	4.61µM
COc1ccc(OC)c(CN2CCN(C(=O)c3ccc(S(=O)(=O)Nc4ccccc4F)cc3)CC2)c1	n	n	u	u
